Source: the supplement of paper PMC11732987, “Enantioselective OTUD7B fragment discovery through chemoproteomics screening and high-throughput optimisation” (Communications Chemistry, 2025)

Tests used:
Assay in all cases: log2 ratio of Biotin-Ahx-Ub-VS probe labelling (fragment/DMSO); higher = less target engagement (more negative = stronger competition), active = hit call of the paper (q ≤ 0.05, log2 ratio ≤ -1)
Settings in all cases: compound concentration: 200 uM; treatment time: 3 h
USP34 = USP34 (UniProt Q70CQ2)
In short: (§1)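 HEK293T lysate, 495 µg per sample in Tris/CHAPS/IGEPAL buffer with protease inhibitors, was treated in triplicate with fragment at 200 µM or vehicle for 3 h and then with Biotin-Ahx-Ub-VS at 0.5 µM final for 1 h. Labelled DUBs were NeutrAvidin-enriched, digested with LysC and trypsin, and run by diaPASEF LC-MS/MS. Spectronaut label-free quantities were global-median-normalised, and values are average log2 fragment/vehicle ratios by unpaired t-test on proteins with ≥2 unique peptides.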

USP36 = molecular target: T1, USP36 (UniProt Q9P275)
T1 sequence (whole entry): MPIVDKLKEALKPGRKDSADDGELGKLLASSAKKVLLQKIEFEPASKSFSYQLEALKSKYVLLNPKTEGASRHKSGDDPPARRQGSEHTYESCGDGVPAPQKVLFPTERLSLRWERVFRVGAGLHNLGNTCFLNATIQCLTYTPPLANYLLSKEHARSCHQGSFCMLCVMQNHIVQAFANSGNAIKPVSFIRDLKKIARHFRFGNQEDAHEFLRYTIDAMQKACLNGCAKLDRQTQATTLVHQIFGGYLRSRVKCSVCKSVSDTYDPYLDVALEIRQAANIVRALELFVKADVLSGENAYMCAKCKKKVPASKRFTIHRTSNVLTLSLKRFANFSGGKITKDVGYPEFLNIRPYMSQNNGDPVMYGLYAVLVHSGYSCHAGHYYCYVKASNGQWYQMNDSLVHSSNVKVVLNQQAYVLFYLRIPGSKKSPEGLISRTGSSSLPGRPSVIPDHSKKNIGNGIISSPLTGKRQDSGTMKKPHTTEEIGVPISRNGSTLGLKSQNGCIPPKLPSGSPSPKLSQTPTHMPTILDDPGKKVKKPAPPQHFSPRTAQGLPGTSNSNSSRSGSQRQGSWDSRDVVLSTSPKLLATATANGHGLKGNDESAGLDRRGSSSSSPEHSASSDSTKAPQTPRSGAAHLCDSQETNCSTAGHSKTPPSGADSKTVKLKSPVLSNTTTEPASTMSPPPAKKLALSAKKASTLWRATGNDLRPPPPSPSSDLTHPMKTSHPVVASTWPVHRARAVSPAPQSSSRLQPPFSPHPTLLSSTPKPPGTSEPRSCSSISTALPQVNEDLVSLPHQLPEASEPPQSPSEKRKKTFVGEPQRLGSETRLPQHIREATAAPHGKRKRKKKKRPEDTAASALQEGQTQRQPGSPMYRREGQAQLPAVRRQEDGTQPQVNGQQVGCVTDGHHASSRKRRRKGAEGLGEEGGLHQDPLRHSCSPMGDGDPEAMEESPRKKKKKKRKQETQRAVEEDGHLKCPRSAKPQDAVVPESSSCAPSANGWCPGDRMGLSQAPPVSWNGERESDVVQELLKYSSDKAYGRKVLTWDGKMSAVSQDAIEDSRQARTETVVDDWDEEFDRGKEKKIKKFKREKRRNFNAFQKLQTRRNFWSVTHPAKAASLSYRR
In short: as §1

USP38 = molecular target: T2, USP38 (UniProt Q8NB14)
T2 sequence (whole entry): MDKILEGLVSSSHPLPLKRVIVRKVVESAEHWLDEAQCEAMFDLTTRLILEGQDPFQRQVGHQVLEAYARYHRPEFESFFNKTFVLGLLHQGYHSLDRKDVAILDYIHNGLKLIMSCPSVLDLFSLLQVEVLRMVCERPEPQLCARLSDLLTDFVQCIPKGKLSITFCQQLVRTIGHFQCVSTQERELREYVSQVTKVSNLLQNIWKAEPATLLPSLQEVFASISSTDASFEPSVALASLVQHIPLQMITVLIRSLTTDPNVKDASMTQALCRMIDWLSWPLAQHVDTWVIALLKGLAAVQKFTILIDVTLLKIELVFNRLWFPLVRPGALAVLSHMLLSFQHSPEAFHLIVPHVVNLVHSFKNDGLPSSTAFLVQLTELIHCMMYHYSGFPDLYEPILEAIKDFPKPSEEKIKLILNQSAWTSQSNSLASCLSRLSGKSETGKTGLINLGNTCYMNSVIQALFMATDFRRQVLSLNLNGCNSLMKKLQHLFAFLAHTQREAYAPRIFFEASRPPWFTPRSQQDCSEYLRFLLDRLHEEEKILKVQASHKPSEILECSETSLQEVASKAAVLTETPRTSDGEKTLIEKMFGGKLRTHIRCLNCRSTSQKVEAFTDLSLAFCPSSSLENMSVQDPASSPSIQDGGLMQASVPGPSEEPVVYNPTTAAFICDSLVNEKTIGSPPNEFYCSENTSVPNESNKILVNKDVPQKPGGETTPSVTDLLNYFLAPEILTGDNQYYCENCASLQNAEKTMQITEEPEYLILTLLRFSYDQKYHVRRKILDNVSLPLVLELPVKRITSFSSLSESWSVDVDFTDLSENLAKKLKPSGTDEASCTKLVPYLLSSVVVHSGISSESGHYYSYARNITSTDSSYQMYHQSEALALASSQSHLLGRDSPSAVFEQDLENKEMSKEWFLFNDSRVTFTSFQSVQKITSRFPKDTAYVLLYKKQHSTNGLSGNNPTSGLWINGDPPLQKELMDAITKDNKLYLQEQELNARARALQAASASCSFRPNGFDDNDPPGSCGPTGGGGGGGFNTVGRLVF
In short: as §1

USP39 = molecular target: T3, USP39 (UniProt Q53GS9)
T3 sequence (whole entry): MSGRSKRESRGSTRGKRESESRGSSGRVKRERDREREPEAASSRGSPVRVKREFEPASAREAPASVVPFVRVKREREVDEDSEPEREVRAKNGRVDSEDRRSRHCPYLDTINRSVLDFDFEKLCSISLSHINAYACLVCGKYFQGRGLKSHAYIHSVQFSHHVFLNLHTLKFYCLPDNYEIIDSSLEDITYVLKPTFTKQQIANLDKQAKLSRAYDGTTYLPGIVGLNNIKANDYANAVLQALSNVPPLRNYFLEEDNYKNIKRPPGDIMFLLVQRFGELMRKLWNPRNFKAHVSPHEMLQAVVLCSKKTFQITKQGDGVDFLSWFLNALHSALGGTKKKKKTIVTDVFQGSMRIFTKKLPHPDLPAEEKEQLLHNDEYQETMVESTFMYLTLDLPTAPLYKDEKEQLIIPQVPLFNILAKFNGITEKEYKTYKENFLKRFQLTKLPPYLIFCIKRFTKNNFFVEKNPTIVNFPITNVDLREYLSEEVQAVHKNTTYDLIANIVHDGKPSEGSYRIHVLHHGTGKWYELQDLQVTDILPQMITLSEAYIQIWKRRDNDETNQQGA
In short: as §1

USP4 = molecular target: T4, USP4 (UniProt Q13107)
T4 sequence (whole entry): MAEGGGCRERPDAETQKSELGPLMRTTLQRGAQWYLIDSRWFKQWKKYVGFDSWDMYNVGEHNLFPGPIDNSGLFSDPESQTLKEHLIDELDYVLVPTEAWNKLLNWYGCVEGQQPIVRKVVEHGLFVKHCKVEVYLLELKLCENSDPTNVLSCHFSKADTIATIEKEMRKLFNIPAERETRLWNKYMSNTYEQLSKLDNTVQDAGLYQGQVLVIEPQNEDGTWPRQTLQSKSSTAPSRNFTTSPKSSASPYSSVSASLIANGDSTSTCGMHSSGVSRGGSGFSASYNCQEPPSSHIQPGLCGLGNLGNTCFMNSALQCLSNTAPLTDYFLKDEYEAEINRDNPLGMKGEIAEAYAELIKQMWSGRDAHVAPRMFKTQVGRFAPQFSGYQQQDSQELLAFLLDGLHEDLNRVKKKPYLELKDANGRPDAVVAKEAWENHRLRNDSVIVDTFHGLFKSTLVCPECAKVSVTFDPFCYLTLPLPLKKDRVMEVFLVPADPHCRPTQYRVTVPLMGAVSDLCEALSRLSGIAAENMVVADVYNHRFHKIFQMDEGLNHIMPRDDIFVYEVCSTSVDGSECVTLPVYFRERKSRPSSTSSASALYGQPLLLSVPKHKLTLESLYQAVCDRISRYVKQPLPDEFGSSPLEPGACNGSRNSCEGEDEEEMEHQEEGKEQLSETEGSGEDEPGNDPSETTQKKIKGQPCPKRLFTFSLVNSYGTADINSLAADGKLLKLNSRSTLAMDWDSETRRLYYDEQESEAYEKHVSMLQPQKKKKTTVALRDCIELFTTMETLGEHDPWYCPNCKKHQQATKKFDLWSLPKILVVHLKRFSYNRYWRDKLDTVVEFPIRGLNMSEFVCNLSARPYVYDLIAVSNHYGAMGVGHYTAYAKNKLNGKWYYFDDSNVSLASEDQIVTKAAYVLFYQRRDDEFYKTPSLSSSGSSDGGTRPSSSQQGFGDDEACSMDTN
In short: as §1

Measured: log2 ratio of Biotin-Ahx-Ub-VS probe labelling

Chain of USP34 (Q70CQ2 whole entry, the tested form may be a part): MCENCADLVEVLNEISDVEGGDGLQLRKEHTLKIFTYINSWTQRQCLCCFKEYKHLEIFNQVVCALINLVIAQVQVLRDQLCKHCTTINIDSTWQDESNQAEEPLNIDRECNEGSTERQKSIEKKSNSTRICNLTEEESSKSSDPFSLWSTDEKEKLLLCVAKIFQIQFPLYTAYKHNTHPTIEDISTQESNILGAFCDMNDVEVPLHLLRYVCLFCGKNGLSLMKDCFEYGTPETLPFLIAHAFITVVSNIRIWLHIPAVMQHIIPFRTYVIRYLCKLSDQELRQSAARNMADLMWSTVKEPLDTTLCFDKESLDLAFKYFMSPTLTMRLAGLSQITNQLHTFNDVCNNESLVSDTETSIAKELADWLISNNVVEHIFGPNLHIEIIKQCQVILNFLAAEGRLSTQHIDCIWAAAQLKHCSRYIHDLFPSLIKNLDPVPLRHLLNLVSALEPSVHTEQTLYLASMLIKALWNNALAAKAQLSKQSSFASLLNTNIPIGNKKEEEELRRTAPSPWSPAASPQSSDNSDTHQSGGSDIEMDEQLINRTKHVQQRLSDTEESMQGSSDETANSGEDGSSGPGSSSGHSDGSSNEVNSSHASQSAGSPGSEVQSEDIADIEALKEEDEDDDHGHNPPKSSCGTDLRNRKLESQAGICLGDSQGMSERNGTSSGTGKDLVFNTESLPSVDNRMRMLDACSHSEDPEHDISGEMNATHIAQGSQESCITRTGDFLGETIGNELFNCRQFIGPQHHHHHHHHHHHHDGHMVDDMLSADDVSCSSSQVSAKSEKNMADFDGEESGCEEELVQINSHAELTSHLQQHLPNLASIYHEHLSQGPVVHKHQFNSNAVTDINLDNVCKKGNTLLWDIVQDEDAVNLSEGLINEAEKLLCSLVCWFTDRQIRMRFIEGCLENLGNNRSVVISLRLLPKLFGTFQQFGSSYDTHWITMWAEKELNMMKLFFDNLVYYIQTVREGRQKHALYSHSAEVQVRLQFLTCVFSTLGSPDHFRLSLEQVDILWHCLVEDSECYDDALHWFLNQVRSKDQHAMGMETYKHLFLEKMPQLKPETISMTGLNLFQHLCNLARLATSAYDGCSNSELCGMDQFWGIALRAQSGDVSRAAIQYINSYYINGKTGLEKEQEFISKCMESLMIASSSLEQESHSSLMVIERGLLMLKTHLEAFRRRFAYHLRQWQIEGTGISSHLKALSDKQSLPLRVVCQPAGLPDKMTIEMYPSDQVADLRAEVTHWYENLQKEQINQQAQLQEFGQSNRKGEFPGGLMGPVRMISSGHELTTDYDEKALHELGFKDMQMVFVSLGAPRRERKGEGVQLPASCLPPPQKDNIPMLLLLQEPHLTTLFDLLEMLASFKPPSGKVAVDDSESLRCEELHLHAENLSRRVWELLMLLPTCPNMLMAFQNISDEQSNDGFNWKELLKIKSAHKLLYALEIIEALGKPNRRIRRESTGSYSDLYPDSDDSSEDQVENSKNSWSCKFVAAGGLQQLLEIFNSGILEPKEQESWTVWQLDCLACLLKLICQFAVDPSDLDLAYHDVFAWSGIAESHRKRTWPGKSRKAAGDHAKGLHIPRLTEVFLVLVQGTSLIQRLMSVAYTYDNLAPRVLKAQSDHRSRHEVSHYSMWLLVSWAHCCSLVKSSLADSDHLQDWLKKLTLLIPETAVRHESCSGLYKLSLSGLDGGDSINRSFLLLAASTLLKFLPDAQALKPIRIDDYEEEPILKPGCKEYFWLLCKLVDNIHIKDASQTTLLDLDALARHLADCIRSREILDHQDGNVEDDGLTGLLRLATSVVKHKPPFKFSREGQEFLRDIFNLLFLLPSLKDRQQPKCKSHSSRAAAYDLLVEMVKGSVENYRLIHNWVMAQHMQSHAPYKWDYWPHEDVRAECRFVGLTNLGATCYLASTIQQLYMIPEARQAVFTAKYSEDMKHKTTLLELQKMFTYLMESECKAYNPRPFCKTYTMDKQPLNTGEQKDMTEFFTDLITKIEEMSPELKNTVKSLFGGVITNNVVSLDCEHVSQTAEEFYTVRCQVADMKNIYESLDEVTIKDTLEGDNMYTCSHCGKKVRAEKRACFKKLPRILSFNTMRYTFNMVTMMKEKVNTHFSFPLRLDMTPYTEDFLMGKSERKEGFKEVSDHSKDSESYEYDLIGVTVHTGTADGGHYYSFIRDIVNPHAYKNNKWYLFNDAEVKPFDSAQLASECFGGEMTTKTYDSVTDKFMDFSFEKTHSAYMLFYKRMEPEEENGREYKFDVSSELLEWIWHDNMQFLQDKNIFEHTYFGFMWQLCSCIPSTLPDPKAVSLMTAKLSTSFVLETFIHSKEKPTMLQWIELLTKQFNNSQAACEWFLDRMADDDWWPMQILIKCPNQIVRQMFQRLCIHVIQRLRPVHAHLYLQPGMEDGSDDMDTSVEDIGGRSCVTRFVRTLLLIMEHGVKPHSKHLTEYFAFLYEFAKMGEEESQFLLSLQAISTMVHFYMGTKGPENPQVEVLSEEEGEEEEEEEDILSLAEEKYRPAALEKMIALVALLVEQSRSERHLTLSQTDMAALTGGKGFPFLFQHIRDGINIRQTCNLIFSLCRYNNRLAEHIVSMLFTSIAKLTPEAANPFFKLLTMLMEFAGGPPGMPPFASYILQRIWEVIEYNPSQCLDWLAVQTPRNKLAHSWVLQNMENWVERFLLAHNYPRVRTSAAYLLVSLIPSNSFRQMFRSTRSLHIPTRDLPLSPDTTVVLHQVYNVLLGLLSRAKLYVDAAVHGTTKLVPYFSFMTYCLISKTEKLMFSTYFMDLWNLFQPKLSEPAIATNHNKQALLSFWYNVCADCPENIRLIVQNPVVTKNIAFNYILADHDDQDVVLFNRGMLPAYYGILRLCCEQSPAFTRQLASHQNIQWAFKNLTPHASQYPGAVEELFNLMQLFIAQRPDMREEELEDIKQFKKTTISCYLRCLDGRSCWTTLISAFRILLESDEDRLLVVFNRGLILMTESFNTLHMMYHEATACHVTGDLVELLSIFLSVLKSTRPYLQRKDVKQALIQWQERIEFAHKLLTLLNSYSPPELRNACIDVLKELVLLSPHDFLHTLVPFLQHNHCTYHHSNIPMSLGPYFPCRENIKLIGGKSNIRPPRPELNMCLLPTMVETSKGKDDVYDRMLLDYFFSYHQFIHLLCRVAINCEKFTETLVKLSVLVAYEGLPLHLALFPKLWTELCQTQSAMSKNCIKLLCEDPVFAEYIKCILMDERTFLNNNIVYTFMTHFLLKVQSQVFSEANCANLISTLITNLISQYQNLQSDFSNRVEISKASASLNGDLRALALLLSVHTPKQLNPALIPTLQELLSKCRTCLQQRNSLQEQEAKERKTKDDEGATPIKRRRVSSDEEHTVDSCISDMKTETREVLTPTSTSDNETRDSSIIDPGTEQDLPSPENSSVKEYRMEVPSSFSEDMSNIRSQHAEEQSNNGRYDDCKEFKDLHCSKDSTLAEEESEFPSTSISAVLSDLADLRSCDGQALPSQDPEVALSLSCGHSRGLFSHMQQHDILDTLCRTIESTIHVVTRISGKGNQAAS

O=C(CCl)N1CCCC2CCCCC21 (stereo not given)
inactive: USP34 -0.14 | USP36 -0.176 | USP38 -0.0442 | USP39 -0.107 | USP4 -0.14
